# Rows were chosen to be rich in hits. Some 0.79% of all compounds tested hit in one or more screens of this group.
# Tat export inh = inhibitors of E. coli Tat protein transport; E. coli MC4100 TorA-mCherry Tat export, fluorescence; inhibition, % at 10 µM; 0.036% of 340,000 active; AID 488895;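 active = mean replicate inhibition at least 50% and at least half of replicates individually reaching 50%; inconclusive = only one of the two criteria met; inactive = neither criterion met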;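 note: exported cargo escapes ClpAP degradation while cytoplasmic cargo is degraded and loses fluorescence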
# AI-2 QS mod = modulates the Vibrio harveyi AI-2 quorum sensing system; Vibrio harveyi JMH597 AI-2 luminescence/OD600 ratio, 9 h; hits give low values; strain lacks LuxN and CqsS sensors; 0 = neutral-control median; activity change, % at 7.5 µM; 0.4% of 300,000 active; in the data active = activity change below about -75%, passing the limit was not always enough; inconclusive = no clear call, values can overlap the other calls;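 note: luminescence divided by OD600 gain over 9 h not by final OD600 alone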
# phage Ecoli inh = E. coli growth loss with phage present; AID 651602; 0.26% of 360,000 active; growth absorbance; inhibition, % at 11.9 µM; in the data active = inhibition above about 11%
# E coli growth-1 = inhibitors of Escherichia coli growth; OD600 absorbance (test concentration not listed); 0.21% of 330,000 active; OD600, 23 h; hits give low values;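 active = OD600 absorbance below the run mean of sample wells minus 3.6 SD, in any replicate, cut at about 0.56 in these data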
# E coli growth-2 = counter-screen for AddAB inhibitors: E. coli growth inhibition; 0.27% of 330,000 active; inhibition, % at 11.9 µM; E. coli V3065 growth, OD600 absorbance, 18 h;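 active = inhibition above the campaign's mean inhibition across all tested compounds plus 3 SD, cut at about 9.9% in these data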;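 note: uninfected addAB+ strain grown without phage in ampicillin broth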
# AddAB inh = less growth of phage-infected E. coli with AddAB | E. coli expressing H. pylori AddAB, absorbance growth | AID 435030 | inhibition, % at 11.9 µM | 0.29% of 330,000 active; in the data active = inhibition above about 12%
# AddAB confirm = growth loss of T4-infected E. coli expressing H. pylori AddAB, confirmed | shares compounds with AddAB inh | E. coli V3065 expressing H. pylori AddAB, T4 phage, OD; T4 phage with gene 2 nonsense mutations | inhibition, % at 11.9 µM | 64% of 880 active;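 active = mean inhibition above a set limit taken from the earlier primary screen, cut at about 13% in these data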;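 note: higher means less bacterial growth since AddAB block lets phage replicate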
# RecBCD counter = counter-screen: growth loss of RecBCD+ E. coli with mutant T4 phage; shares compounds with AddAB inh; 73% of 880 active; E. coli V66 + mutant T4 phage, OD growth; inhibition, % at 11.9 µM;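 active = mean inhibition above the mean of solvent-only control wells plus 3 SD, cut at about 4% in these data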;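 note: optical density read after an 18 h incubation at 37 °C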
# Bact viability = counter-screen for AddAB inhibitors: inhibitors of bacterial viability; shares compounds with AddAB inh; absorbance (AddAB counterscreen); inhibition, % at 11.9 µM; 35% of 880 active; in the data active = inhibition above about 25%
# RecBCD conf = growth loss of phage-infected V66 E. coli, RecBCD confirmation screen | 45% of 890 active | shares compounds with phage Ecoli inh | AID 651982 | E. coli V66 + T4 2- phage, growth OD | inhibition, % at 11.9 µM;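 active = mean inhibition over triplicates exceeding the hit threshold derived in the original primary screen, cut at about 11% in these data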
# Ecoli viability = inhibits E. coli viability, flagging RecBCD hits as nonselective | inhibition, % at 11.9 µM | 29% of 890 active | shares compounds with phage Ecoli inh | absorbance (OD) growth; in the data active = inhibition above about 20%;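 note: E. coli strain V66 grown with compound alone and no phage infection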
# AddAB counter = growth loss of phage-infected AddAB E. coli, RecBCD counter-screen; shares compounds with phage Ecoli inh; E. coli expressing H. pylori AddAB + T4 phage, OD growth; gene 2 mutant T4, recBCD-deleted host; inhibition, % at 11.9 µM; 45% of 890 active; AID 651984;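 active = mean inhibition above the solvent-only control wells' mean plus 3 SD, cut at about 22% in these data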;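 note: higher means less bacterial growth from phage killing when AddAB is blocked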
# Hits are given with their value; - = inactive; ? = inconclusive; . = no result given; ! = repeats disagree.
SMILES,Tat export inh,AI-2 QS mod,phage Ecoli inh,E coli growth-1,E coli growth-2,AddAB inh,AddAB confirm,RecBCD counter,Bact viability,RecBCD conf,Ecoli viability,AddAB counter
S=C(NCCCc1ccccc1)Nc1ccccc1,-,-,-,-,.,.,.,.,.,.,.,.
Cc1cc(C)c2c(NC(N)=S)n[nH]c2n1,-,-,-,-,-,-,.,.,.,.,.,.
CCCNC(=O)c1cn(CC)c2cc(N3CCN(C)CC3)c(F)cc2c1=O,81.0,-,100.2,0.0485,99.6,98.1,101.9,100.8,101.0,102.7,103.8,103.0
NC(=NCCCCCCN=C(N)/N=C(\N)Nc1ccc(Cl)cc1)/N=C(\N)Nc1ccc(Cl)cc1,156!,-,106!,.,105,103,100,101,100,104,105,104
CS(=O)(=O)c1ccc([C@@H](O)[C@@H](CO)NC(=O)C(Cl)Cl)cc1,-,-,27,.,29,29,-,27,-,35,25,-
O=C(O)c1cn(C2CC2)c2cc(N3CCN(S(=O)(=O)c4ccc5c(c4)OCCO5)CC3)c(F)cc2c1=O,-,-,93,0.082,97,99,98,98,101,102,102,103
CCCc1nnc(NC(=O)c2cn(CC)c3cc(N4CCN(C)CC4)c(F)cc3c2=O)s1,.,-,43.4,0.07,97.2,98.6,99.2,90.7,100.9,42.4,72.1,98.1
Cc1nc2ccccc2c(=O)n1/N=C/c1ccc([N+](=O)[O-])o1,.,-,.,.,-,-,.,.,.,.,.,.
COC(=O)[C@]1(CC(C)C)NC(c2ccc(SC3CCCCC3)cc2)C2C(=O)N(C)C(=O)C21 (some centres not stated),.,.,.,-,.,.,.,.,.,.,.,.
CCOC(=O)C1=C(C)N=c2sc(=C3C(=O)Nc4ccccc43)c(=O)n2C1c1ccc2c(c1)OCO2 (configuration not stated),.,.,.,-,.,.,.,.,.,.,.,.
CCn1cc(C(=O)NCCN(C)C)c(=O)c2cc(F)c(N3CCN(C)CC3)cc21,-,-,96.4,0.0525,98.0,100.7,103.6,98.8,103.9,49.0,87.2,98.8
Nc1ccc(S(=O)(=O)Nc2ccc(Cl)nn2)cc1,-,-,16,-,12,20,19,11,30,12,-,39
O=C1CCCCC=CCC(CC(=O)N(CCO)Cc2ccccc2)C(=O)NCCO1 (configuration not stated),.,.,.,-,.,.,.,.,.,.,.,.
O=C1C=C(c2cccc(Cl)c2O)CC(c2ccc3c(c2)OCO3)C1 (configuration not stated),.,.,.,-,.,.,.,.,.,.,.,.
COc1ccc(-c2oc3cc(OC(C)=O)cc(OC(C)=O)c3c(=O)c2OC)cc1,-,.,-,-,.,.,.,.,.,.,.,.
CC1COc2c(N3CCN(C)CC3)c(F)cc3c(=O)c(C(=O)O)cn1c23 (configuration not stated),117,-,98,0.061,98,99,100,100,101,101,102,102
CCN1CC2C3C(=O)N(C)C(=O)C3[C@](CC)(C1=O)N2C(=O)c1ccc(C)cc1 (some centres not stated),.,.,.,-,.,.,.,.,.,.,.,.
Cc1nc2ccccc2n1/N=C/c1ccc([N+](=O)[O-])o1,-,?,12,.,98,100,103,25,103,-,-,100
c1ccc(-c2nnc(-c3ccccn3)nc2NC2CCCCC2)cc1,-,-,14,0.41,18,16,20,15,-,-,-,-
O=C(NNC(=O)c1cc2cc(Br)ccc2oc1=O)c1ccc(O)cc1O,-,-,18,-,23,24,-,14,-,-,-,-
COc1ccc2nc(NC(=O)CCNC(=O)c3ccco3)sc2c1,-,.,12,-,14,16,14,12,-,-,-,-
C#CCOCCOCCOCCNc1nc(N2CCN(C(=O)CCCCCCCCCCNC(=O)C(CCC(=O)O)n3cc(CCCCCN)nn3)CC2)nc(N2CCN(C(=O)CCCCCCCCCCNC(=O)C(C(C)O)n3cc(C)nn3)CC2)n1 (configuration not stated),.,.,.,-,.,.,.,.,.,.,.,.
O=C(NN=Cc1cccc(Br)c1)c1ccc(Cn2cc(Br)cn2)o1,.,.,.,-,.,.,.,.,.,.,.,.
CN1c2ccsc2C(=NNc2ccc(F)cc2)CS1(=O)=O,.,.,.,-,.,.,.,.,.,.,.,.
CC[C@H]1OC(=O)[C@H](C)[C@@H](O[C@H]2C[C@@](C)(OC)[C@@H](O)[C@H](C)O2)[C@H](C)[C@@H](O[C@@H]2O[C@H](C)C[C@H](N(C)C)[C@H]2O)[C@](C)(OC)C[C@@H](C)C(=O)[C@H](C)[C@@H](O)[C@]1(C)O,58,-,15,.,17,22,52,25,28,29,30,40
SMILES,Tat export inh,AI-2 QS mod,phage Ecoli inh,E coli growth-1,E coli growth-2,AddAB inh,AddAB confirm,RecBCD counter,Bact viability,RecBCD conf,Ecoli viability,AddAB counter
CCn1c(C=NNC(=O)c2ccc(OC)cc2)nc2ccccc21,.,.,.,-,.,.,.,.,.,.,.,.
COc1ccc(N/N=C(/N=Nc2nc(C)cc(=O)[nH]2)c2ccccc2)cc1,-,-,22,.,20,19,24,20,-,14,-,-
CCOc1ccc(NC(=O)c2ccc(NC(=O)c3cn4c5c(c(N6CCN(C)CC6)c(F)cc5c3=O)OCC4C)cc2)cc1 (configuration not stated),88,-,99,0.067,97,95,100,100,99,103,104,104
CC(C)(C)N1CC23C=CC(CC2C1=O)O3 (configuration not stated),.,.,.,-,.,.,.,.,.,.,.,.
Fc1ccc(NC(=S)NCc2ccccc2Cl)cc1,-,-,12.1,-,12.7,14.1,35.8,24.8,34.9,17.5,24.3,38.1
Cc1nnc(NC(=O)CSc2ccc(-c3ccco3)nn2)s1,-,-,-,-,-,-,.,.,.,.,.,.
COc1cccc(/C=N/Nc2ccc([N+](=O)[O-])cn2)c1O,-,-,18,.,22,26,21,17,-,12,-,-
CCn1cc(C(=O)NCCCN(C)C)c(=O)c2cc(F)c(N3CCN(C)CC3)cc21,-,-,93.3,0.0505,99.5,99.8,97.3,90.2,100.7,69.9,98.8,100.7
O=[N+]([O-])c1cccc(/C=C/C=NNc2nc(N3CCCCC3)nc(N3CCCCC3)n2)c1,.,.,.,-,.,.,.,.,.,.,.,.
CC1CN(C(C)CO)C(=O)c2cccc(NC(=O)Nc3ccc(C(F)(F)F)cc3)c2OC1CN(C)Cc1ccc(-c2ccccc2)cc1 (configuration not stated),.,.,.,-,.,.,.,.,.,.,.,.

# Screening results from PubChem.
